Results filed as inconclusive are left out. Where a call stands in place of a potency, no number is given. Activity calls are given as the source filed them. The call rests on the fitted dose curve; in most records, active means well fitted curve in the direction sought with a large enough effect; inconclusive means small, poorly fitted or top-dose-only effect, or another doubt; inactive means no such curve, though single readings can be large; an effect the other way counts as inactive or inconclusive.
Assays:
[1] = P-glycoprotein substrates identified in KB-8-5-11 adenocarcinoma cell line, qHTS therapeutic library screen (AID 1346987); further: nearly all actives have a fitted effect of over 65% in size; further: potency means the concentration at half of the fitted maximal effect
Outline: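 P-gp-mediated resistance screen: KB-8-5-11 cells treated 72 h with compounds in dose-response. CellTiter-Glo viability.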

[2] = NS1 protein of Zika virus - qHTS assay to identify small molecule inhibitors in human HEK 293 cells (AID 1347053); further: nearly all actives have a fitted effect of over 55% in size; further: potency means the concentration at half of the fitted maximal effect
Outline: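 HEK 293 cells pretreated with compound for 1 h, then infected with ZIKV MR766 (MOI 0.5) for 24 h at 37 C. NS1 detected by TR-FRET with two anti-NS1 antibodies; normalized to uninfected (0%) and infected (100%) wells.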

[3] = qHTS of pediatric cancer cell lines to identify multiple opportunities for drug repurposing: Primary screen for TC32 cells (AID 1347089); further: nearly all actives have a fitted effect of over 60% in size; further: potency means the concentration at half of the fitted maximal effect
Outline: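 A viability screen of TC32 cells was run over 48 h, with primary MIPE doses spanning 0.78 nM–46 µM and NPC doses 0.59 nM–46 µM. ATP luminescence (CellTiter-Glo) served as the read-out.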

[4] = qHTS of pediatric cancer cell lines to identify multiple opportunities for drug repurposing: Primary screen for DAOY cells (AID 1347090); further: nearly all actives have a fitted effect of over 55% in size; further: potency means the concentration at half of the fitted maximal effect
Outline: (§1)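 Eight- or eleven-point concentration series, 48 h treatment at 37 degrees C in growth media; readout CellTiter-Glo luminescence. Potency and efficacy were taken from the concentration-response curves.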

[5] = qHTS of pediatric cancer cell lines to identify multiple opportunities for drug repurposing: Primary screen for SJ-GBM2 cells (AID 1347091)
Outline: as §1

[6] = qHTS of pediatric cancer cell lines to identify multiple opportunities for drug repurposing: Primary screen for SK-N-MC cells (AID 1347093); further: potency means the concentration at half of the fitted maximal effect
Outline: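 Metabolically active cells were quantified by ATP-dependent luminescence (CellTiter-Glo, 15 min at room temperature) following 48 h treatment. Cells had been plated at 500-1,000 per well and settled for 5 h beforehand.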

[7] = qHTS of pediatric cancer cell lines to identify multiple opportunities for drug repurposing: Primary screen for BT-37 cells (AID 1347094); further: potency means the concentration at half of the fitted maximal effect
Outline: (§2)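 Primary screen of approved and investigational compounds on cells in growth media at 37 degrees C, 5% CO2. MIPE set at 11-point and NPC set at 8-point dilutions; viability scored by ATP-based luminescence at 48 hours.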

[8] = qHTS of pediatric cancer cell lines to identify multiple opportunities for drug repurposing: Primary screen for NB-EBc1 cells (AID 1347095)
Outline: as §2

[9] = qHTS of pediatric cancer cell lines to identify multiple opportunities for drug repurposing: Primary screen for U-2 OS cells (AID 1347096); further: nearly all actives have a fitted effect of over 50% in size; further: potency means the concentration at half of the fitted maximal effect
Outline: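 Cells (500-1,000/well) in growth media were settled 5 h at 37 degrees C, then given compounds for 48 h. Viability was read as CellTiter-Glo luminescence. Primary runs used MIPE at 11 points (0.78 nM-46 µM) and NPC at 8 points (0.59 nM-46 µM); follow-ups used 11 points.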

[10] = qHTS of pediatric cancer cell lines to identify multiple opportunities for drug repurposing: Primary screen for Saos-2 cells (AID 1347097); further: nearly all actives have a fitted effect of over 40% in size; further: potency means the concentration at half of the fitted maximal effect
Outline: as §2

[11] = qHTS of pediatric cancer cell lines to identify multiple opportunities for drug repurposing: Primary screen for SK-N-SH cells (AID 1347098); further: nearly all actives have a fitted effect of over 65% in size; further: potency means the concentration at half of the fitted maximal effect
Outline: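 Cells (500-1,000/well) rested 5 h, then received compounds for 48 h; metabolically active cells were measured by CellTiter-Glo luminescence. Final concentrations spanned up to 46 µM (MIPE, 11-point) or 0.59 nM-46 µM (NPC, 8-point) in primary screens, 11-point in follow-ups.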

[12] = qHTS of pediatric cancer cell lines to identify multiple opportunities for drug repurposing: Primary screen for A673 cells (AID 1347092); further: potency means the concentration at half of the fitted maximal effect; nearly all actives have a fitted effect of over 45% in size
Outline: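 Titration-based qHTS on A673 cells: MIPE compounds spanned 11 points (0.78 nM to 46 µM final), NPC compounds 8 points (0.59 nM to 46 µM final). Viability after 48 h was measured by ATP luminescence.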

Row | SMILES | Potency [1] | Potency [2] | Potency [3] | Potency [4] | Potency [5] | Potency [6] | Potency [7] | Potency [8] | Potency [9] | Potency [10] | Potency [11] | Potency [12]
1 | COc1cc(O)c(C(=O)c2ccccc2)cc1S(=O)(=O)O | inactive | inactive | inactive | inactive | inactive | inactive | inactive | inactive | inactive | inactive | inactive | 
2 | CCCCCCCCOc1ccc(C(=O)c2ccccc2)c(O)c1 | inactive | inactive | inactive | inactive | inactive | inactive | inactive | inactive | inactive |  | inactive | 
3 | O=C(O)C(Cc1cc(I)c(O)c(I)c1)c1ccccc1 (centres undefined) | inactive | inactive | inactive | inactive | inactive |  | inactive | inactive | inactive |  |  | 
4 | CCOC(=O)c1c(N)sc2c1CCN(Cc1ccccc1)C2 | inactive | inactive | inactive | inactive | inactive |  |  | inactive | inactive |  |  | 
5 | C[N+]12CCC(CC1)C(OC(=O)C(O)(c1ccccc1)c1ccccc1)C2 (centres undefined) | inactive | inactive | inactive | inactive | inactive | inactive | inactive | inactive | inactive | inactive | inactive | 
6 | CCN1/C(=C/C=C/c2sc3ccccc3[n+]2CC)Sc2ccccc21 | 18400 nM (active) | 3550 nM (active) | 1290 nM (active) | 1160 nM (active) |  | 1300 nM (active) | 1350 nM (active) |  | 9200 nM (active) | 920 nM (active) | 1890 nM (active) | 580 nM (active)
7 | Nc1nc(-c2ccccc2)c(Br)c(=O)[nH]1 | inactive | inactive | inactive | inactive |  | inactive | inactive | inactive | inactive | inactive |  | 
8 | CC(=O)Nc1ccc(OC(=O)c2ccccc2OC(C)=O)cc1 | inactive | inactive | inactive | inactive | inactive |  | inactive | inactive | inactive | inactive | inactive | 
9 | FC1(F)C(F)(F)C(F)(F)C2(F)C(F)(F)C(F)(F)C(F)(F)C(F)(F)C2(F)C1(F)F (centres undefined) | inactive | inactive | inactive | inactive | inactive | inactive | inactive | inactive | inactive |  | inactive | 
10 | CCCCCCCCCCC[C@@H](C[C@@H]1OC(=O)[C@H]1CCCCCC)OC(=O)[C@H](CC(C)C)NC=O | inactive | inactive | inactive | inactive |  |  | inactive |  | inactive |  | inactive | 
11 | O=C(O)C1(C(=O)O)CCC1.[NH2-].[NH2-].[Pt+2] | inactive | inactive | inactive | inactive | inactive | inactive | inactive | inactive | inactive | inactive | inactive | 
